We go through 54 molecules from PubChem BioAssay AID623877 (Johns Hopkins Ion Channel Center, 2012).

Hit rate of the full screen: of about 340,000 compounds, about 1,000 (0.29%) were called active.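 The calls were made as follows: active = fluorescence-ratio B-score plate-corrected deviation score at least 3 library SD below zero, with starting fluorescence score within 5 deviations; inactive = the rest.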 For the sample, actives were picked, then their nearest neighbours and some compounds at random.

The target in this assay is Anoctamin-1 (Mus musculus) (UniProt Q8BHY3). Put plainly: mouse ANO1 channel activation – cell-based, HTS, primary screen (AID 623877).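 As to B-score: channel opened by trigger with iodide after compound preincubation; score built on the fluorescence ratio of max minus min over baseline; more negative score means more quench and so TMEM16A activation or potentiation.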 As to conditions: HEK293 TMEM16A/YFP-H148Q/I152L, iodide quench fluorescence, at 10 µM; hits give low values.
Chain of Anoctamin-1 (Mus musculus) (Q8BHY3 whole entry, looked up): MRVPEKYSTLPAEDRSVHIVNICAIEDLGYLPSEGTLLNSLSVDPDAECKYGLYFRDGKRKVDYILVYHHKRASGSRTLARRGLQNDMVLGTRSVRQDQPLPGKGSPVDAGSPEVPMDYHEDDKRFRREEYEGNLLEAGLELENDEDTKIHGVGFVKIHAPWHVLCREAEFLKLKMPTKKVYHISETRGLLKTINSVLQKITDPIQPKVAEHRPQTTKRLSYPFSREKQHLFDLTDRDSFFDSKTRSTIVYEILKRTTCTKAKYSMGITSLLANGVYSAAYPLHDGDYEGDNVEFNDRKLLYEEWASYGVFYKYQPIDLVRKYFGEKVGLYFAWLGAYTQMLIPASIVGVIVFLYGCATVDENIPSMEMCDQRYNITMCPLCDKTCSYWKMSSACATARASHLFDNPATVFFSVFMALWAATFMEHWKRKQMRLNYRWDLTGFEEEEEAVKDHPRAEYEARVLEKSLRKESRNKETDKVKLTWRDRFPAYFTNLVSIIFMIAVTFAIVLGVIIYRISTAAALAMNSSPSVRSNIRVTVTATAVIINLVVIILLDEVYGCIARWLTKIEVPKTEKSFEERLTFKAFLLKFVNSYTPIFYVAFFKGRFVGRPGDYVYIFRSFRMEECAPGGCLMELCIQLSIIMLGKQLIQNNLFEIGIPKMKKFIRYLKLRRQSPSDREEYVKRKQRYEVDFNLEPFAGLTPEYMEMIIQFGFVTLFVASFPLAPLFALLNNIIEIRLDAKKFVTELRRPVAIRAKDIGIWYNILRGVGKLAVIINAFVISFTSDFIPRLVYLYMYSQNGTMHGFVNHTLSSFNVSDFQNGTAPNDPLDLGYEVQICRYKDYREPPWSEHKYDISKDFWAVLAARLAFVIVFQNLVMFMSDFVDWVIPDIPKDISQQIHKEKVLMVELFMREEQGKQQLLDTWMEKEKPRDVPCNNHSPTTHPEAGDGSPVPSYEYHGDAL
Regarding `O=C(O)CC1(CC(=O)Nc2cccc(C(F)(F)F)c2)CCCC1`, the B-score result is “inactive”.
To `CCOC(=O)c1cc(NC(=O)c2ccc(Cl)cc2)c(=O)oc1-c1ccccc1` belongs “inactive”; to `Cc1ccccc1NC(=O)c1nn(-c2ccc(F)c(F)c2)ccc1=O`, “inactive”.
For `CSc1ccc(CNCCN2CCOCC2)cc1` the value was -9.5 (active).
To `COc1ccc(COC(=O)NC(C(=O)O)c2ccccc2)cc1` (centres undefined) belongs -15.7 (active); to `Nc1nc(NC(=O)/C=C/c2ccccc2)nn1-c1ccccc1`, “inactive”.
For `COc1ccc(N(CCC(=O)NCCc2ccccc2)S(=O)(=O)c2ccc(C)cc2C)cc1`, the B-score result was “inactive”.
To `Cc1cc(OC(=O)c2ccc(Cl)cc2)cc(=O)n1C` belongs “inactive”; to `Cc1ccc(S(=O)(=O)N2CCOCC2)cc1C(=O)Nc1ccccc1N1CCCC1`, “inactive”.
For `CC(=O)OC(C)C[N+](C)(C)C` (centres undefined) the value was -7.27 (active); for `O=C(NCCN1CCOCC1)c1cccc(S(=O)(=O)Nc2ccc(F)cc2)c1`, “inactive”; for `CC(C)CCN1CCN(Cc2ccc(C(F)(F)F)cc2)CC1CCO` (centres undefined), “inactive”.
To `O=C(Nc1cccc(Cl)c1)C1CCCN(c2cnccn2)C1` (centres undefined) belongs “inactive”; to `COc1cc(NC(=O)c2ccccc2)c(OC)cc1NC(=O)Cc1ccccc1`, “inactive”; to `Cn1c(=O)c([N+](=O)[O-])c(Oc2ccccc2)c2ccccc21`, -29 (active).
As to `O=C1c2cccc3cccc(c23)N1CN1CCN(c2ccccn2)CC1`, the B-score result was “inactive”.
To `CCc1cccc(NC(=O)COC(=O)C2CCN(c3ccc(C(F)(F)F)cn3)CC2)c1` belongs “inactive”; to `Nc1c(Cl)cc(-c2csc(N3CCCC3c3nc4cc(Cl)c(Cl)cc4n3CCOCCO)n2)cc1Cl` (centres undefined), “inactive”; to `NS(=O)(=O)c1ccc(N=Cc2ccc(Br)s2)cc1`, “inactive”.
For `CCOC(=O)c1c(CC(C)C)csc1/N=C/C1=C(O)CCCC1=O` the value was “inactive”; for `Cn1nccc1NS(=O)(=O)c1ccc(F)cc1`, “inactive”; for `Nn1c(SCC(=O)NC2CCCC2)nnc1-c1ccccc1F`, -15.8 (active).
For `COc1ccc(C(=O)OCC(=O)NCCCc2ccccc2)cc1OC` the value was “inactive”.
In the case of `CCCCN1CCNC1=S`, the B-score result is “inactive”.
For `CCCCCC(=O)NC(=S)NNC(=O)c1ccc([N+](=O)[O-])cc1` the value was “inactive”; for `Cc1ccc(CCNC(=O)C2CCN(S(=O)(=O)N3CCCC3)CC2)cc1`, “inactive”; for `CC(=O)c1cc(NC(=O)c2ccccc2)c(=O)oc1/C=C/N(C)C`, -6.65 (active).
To `COC1=NC2=NCCN2C(OC)=N1` belongs “inactive”; to `Cc1cc2c(cc1C)N(C(=O)CN1C(=O)c3ccccc3C1=O)C(C)(C)c1ssc(=S)c1-2`, -9.51 (active).
To `CC(Sc1nncn1C)C(=O)Nc1cc(C(F)(F)F)ccc1N1CCOCC1` (centres undefined) belongs “inactive”; to `COc1ccccc1N1CCN(C(=O)c2ccc(Cl)c(S(=O)(=O)N3CCCC3)c2)CC1`, “inactive”; to `CCOc1cc(C(=O)N(Cc2ccccc2)c2ccc(C)cc2)ccc1OCC(=O)N1CCOCC1`, “inactive”.
`COc1ccc(CN2C(=O)C(C)S/C2=N/N=C/c2ccco2)cc1` (centres undefined): the B-score result was “inactive”.
With `Cc1cccc(CC(=O)Nc2c3c(nn2-c2cccc(Cl)c2)CS(=O)C3)c1` (centres undefined), the B-score entry is “inactive”.
To `CCCS(=O)(=O)N1CCCC(C(=O)NCc2ccco2)C1` (centres undefined) belongs “inactive”; to `COc1ccc(CNC(=O)CN(Cc2ccc(Cl)cc2)S(C)(=O)=O)cc1`, “inactive”; to `C#CCOCCOCCOCCNc1nc(N2CCN(C(=O)Cn3cc(CCO)nn3)CC2)nc(N2CCN(C(=O)Cn3cc(CCCN=C(N)N)nn3)CC2)n1`, “inactive”.
For `COc1ccccc1N1CCN(CC(=O)Nc2ccnn2C2CCCC2)CC1` the value was “inactive”; for `O=C(NNC(=S)NC(=O)c1cn(-c2ccccc2)nc1-c1ccccc1)c1ccncc1`, -5.25 (active); for `CSc1nc2sc3c(c2c(=O)[nH]1)CCc1ccccc1-3`, “inactive”.
For `CCOC(=O)c1ccccc1NC(=O)COC(=O)CCC(=O)N1CCOCC1` the value was “inactive”; for `CCN1CCN(C(=O)C2CCCN(S(=O)(=O)c3ccc(OC)c(OC)c3)C2)CC1` (centres undefined), “inactive”; for `O=C(OCC(=O)N1CCN(C(=O)c2ccco2)CC1)c1cccc(O)c1`, “inactive”.
Turning to `COc1ccc(-n2c(SCC(=O)NCc3cccs3)nnc2-c2ccoc2C)cc1`, the B-score entry is “inactive”.
To `COc1cc(NC(=S)NCc2ccc(S(N)(=O)=O)cc2)cc(OC)c1` belongs “inactive”.
To `C=CCSc1nnc(N2C(=O)C(O)=C(C(=O)c3ccco3)C2c2ccc(F)cc2)s1` (centres undefined) belongs -5.81 (active).
Turning to `Cc1cc(-c2ccc(C)c(S(=O)(=O)Nc3ccc(S(N)(=O)=O)cc3)c2)on1`, the B-score result was “inactive”.
For `CC(C)CCN1CCN(C/C=C/c2ccco2)CC1CCO` (centres undefined) the value was -7.6 (active).
For `C#CCOCCOCCOCCNc1nc(N2CCN(C(=O)Cn3cc(CCCCN)nn3)CC2)nc(N2CCN(C(=O)[C@H](CCCCN)n3cc(CCC(=O)O)nn3)CC2)n1` the value was “inactive”.
For `NC(=O)N1CCCC1C(=O)Nc1ccc(Cl)c(Cl)c1` (centres undefined) the value was “inactive”; for `CCC(C)n1[nH]c(=O)cc1N` (centres undefined), “inactive”.
In the case of `CC(C[N+](C)(C)C)OC(N)=O` (centres undefined), the B-score entry was “inactive”.
For `Cc1cc(C)n2nc(C(=O)NC(C)(C)C)nc2n1` the value was -4.58 (active); for `Nc1ccc2c(c1)C(=Cc1cccnc1)c1ccccc1-2`, “inactive”.
